{
  "source": "PubChem BioAssay (NCATS)",
  "key": {"[1]": {"target": "Calcium and integrin-binding protein 1 (Homo sapiens) (UniProt Q99828)", "sequence (Q99828 whole entry, looked up)": "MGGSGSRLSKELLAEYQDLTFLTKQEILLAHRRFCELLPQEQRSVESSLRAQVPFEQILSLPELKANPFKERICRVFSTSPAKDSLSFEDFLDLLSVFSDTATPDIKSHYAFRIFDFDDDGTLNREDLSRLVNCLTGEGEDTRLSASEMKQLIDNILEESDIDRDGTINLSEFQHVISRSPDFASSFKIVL", "test": "Primary qHTS for Identification of Calcium Integrin Binding Protein 1 (CIB1) Competitor (AID 1508620);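 further: GST tagged CIB1 binding a fluorescein labelled alphaIIb integrin peptide tracer; top concentration of the series differs between compounds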", "summary_of_the_method": "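Fluorescence polarization competition: CIB1-GST (1 uM final) preincubated with compound 15 min at room temperature, then FITC-labeled alphaIIb peptide (100 nM final) added for another 15 min. Polarization read at Ex 480/Em 540.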"}, "[2]": {"target": "Cytochrome P450 2D6 (Homo sapiens) (UniProt P10635)", "sequence (P10635 whole entry, looked up)": "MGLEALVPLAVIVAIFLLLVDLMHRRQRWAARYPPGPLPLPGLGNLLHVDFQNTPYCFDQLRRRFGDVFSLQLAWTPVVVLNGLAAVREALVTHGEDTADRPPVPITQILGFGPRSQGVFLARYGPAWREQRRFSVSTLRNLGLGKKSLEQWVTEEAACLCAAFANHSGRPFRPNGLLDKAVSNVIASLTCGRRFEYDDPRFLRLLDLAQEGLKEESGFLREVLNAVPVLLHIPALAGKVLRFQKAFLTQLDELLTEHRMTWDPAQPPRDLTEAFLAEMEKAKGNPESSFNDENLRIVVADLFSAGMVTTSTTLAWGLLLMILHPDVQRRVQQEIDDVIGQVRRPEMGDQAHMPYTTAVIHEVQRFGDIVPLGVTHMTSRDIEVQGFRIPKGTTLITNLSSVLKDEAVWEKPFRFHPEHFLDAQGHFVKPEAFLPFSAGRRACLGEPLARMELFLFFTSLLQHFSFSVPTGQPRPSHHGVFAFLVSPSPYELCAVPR", "test": "Cytochrome P450 family 2 subfamily D member 6 (CYP2D6) small molecule antagonists: luciferase biochemical (cell-free) qHTS assay (AID 1645840; active means well fitted curve in the direction sought with a large enough effect in the repeat runs; an effect the other way counts as inactive or inconclusive; further: nearly all actives have a fitted effect of over 55% in size; further: potency means the concentration at half of the fitted maximal effect)", "summary_of_the_method": "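P450-Glo luminescent screen: recombinant CYP2D6 enzyme–proluciferin substrate mix preincubated with compound 10 min at room temperature, then NADPH regeneration added for 1 h at room temperature. Detection reagent added for 20 min; luciferin light read as relative luminescence units.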"}, "[3]": {"target": "Cytochrome P450 2C9 (Homo sapiens) (UniProt P11712)", "sequence (P11712 whole entry, looked up)": "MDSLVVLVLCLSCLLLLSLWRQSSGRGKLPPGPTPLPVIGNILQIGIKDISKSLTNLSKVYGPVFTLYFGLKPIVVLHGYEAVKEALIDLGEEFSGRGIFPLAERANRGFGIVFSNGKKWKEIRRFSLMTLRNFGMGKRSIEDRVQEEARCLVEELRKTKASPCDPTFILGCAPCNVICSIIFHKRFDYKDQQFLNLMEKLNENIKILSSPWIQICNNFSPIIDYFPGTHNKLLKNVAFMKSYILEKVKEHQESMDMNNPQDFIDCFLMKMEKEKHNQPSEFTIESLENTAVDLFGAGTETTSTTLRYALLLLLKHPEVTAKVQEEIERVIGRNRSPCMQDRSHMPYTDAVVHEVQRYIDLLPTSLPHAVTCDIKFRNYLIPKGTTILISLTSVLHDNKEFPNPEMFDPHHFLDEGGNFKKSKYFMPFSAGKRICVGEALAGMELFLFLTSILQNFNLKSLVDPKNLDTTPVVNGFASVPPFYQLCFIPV", "test": "Cytochrome P450 family 2 subfamily C member 9 (CYP2C9) small molecule antagonists: luciferase biochemical (cell-free) qHTS assay (AID 1645842; active means well fitted curve in the direction sought with a large enough effect in the repeat runs; an effect the other way counts as inactive or inconclusive; further: nearly all actives have a fitted effect of over 55% in size; further: potency means the concentration at half of the fitted maximal effect)", "summary_of_the_method": "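Luminescence, after 20 min with luciferin detection reagent, reflected CYP2C9 turnover during a 1 h NADPH-driven reaction at 37C. Enzyme-substrate mix contained 0.4% bovine serum albumin and was preincubated with compound 10 min at room temperature.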"}, "[4]": {"test": "Primary qHTS for inhibitors of nuclear receptor binding SET domain protein 2 (NSD2) in an isogenic RCH-ACV NSD2 p.E1099K mutant (9B) (AID 1645876); further: nearly all actives have a fitted effect of over 70% in size; further: potency means the concentration at half of the fitted maximal effect"}, "[5]": {"test": "Primary qHTS for inhibitors of nuclear receptor binding SET domain protein 2 (NSD2) in an RCH-ACV wild type WT cells (2C) (AID 1645877); further: nearly all actives have a fitted effect of over 70% in size; further: potency means the concentration at half of the fitted maximal effect"}},
  "note": "Results filed as inconclusive are left out. Where a call stands in place of a potency, no number is given. Values without a mark were called inactive. The source made the active and inactive calls. Unless noted, the call rests on the fitted dose curve; in most records, active means well fitted curve in the direction sought with a large enough effect; inconclusive means small, poorly fitted or top-dose-only effect, or another doubt; inactive means no such curve, though single readings can be large; an effect the other way counts as inactive or inconclusive.",
  "data": [
    {"compound": "NC1=NC2(c3cc(NC(=O)c4ccc(F)cn4)ccc3F)COCC2CS1", "note": "(stereo not given)", "values": [
      {"measurement": "Potency", "setting": "[1]", "result": "inactive"},
      {"measurement": "Potency", "setting": "[2]", "result": "4.77 µM (active)"},
      {"measurement": "Potency", "setting": "[3]", "result": "9.52 µM (active)"},
      {"measurement": "Potency", "setting": "[4]", "result": "inactive"},
      {"measurement": "Potency", "setting": "[5]", "result": "inactive"}
    ]},
    {"compound": "Cc1onc(-c2ccccc2Cl)c1C(=O)N(C)c1ccc(Cl)cc1", "values": [
      {"measurement": "Potency", "setting": "[1]", "result": "inactive"},
      {"measurement": "Potency", "setting": "[2]", "result": "inactive"},
      {"measurement": "Potency", "setting": "[3]", "result": "13.5 µM (active)"},
      {"measurement": "Potency", "setting": "[4]", "result": "inactive"},
      {"measurement": "Potency", "setting": "[5]", "result": "inactive"}
    ]},
    {"compound": "Cc1ccc(-n2nc(C(C)(C)C)cc2NC(=O)Nc2cc(COc3cccnc3)[nH]n2)cc1", "values": [
      {"measurement": "Potency", "setting": "[1]", "result": "inactive"},
      {"measurement": "Potency", "setting": "[2]", "result": "15.1 µM (active)"},
      {"measurement": "Potency", "setting": "[3]", "result": "7.56 µM (active)"},
      {"measurement": "Potency", "setting": "[4]", "result": "18.3 µM (active)"},
      {"measurement": "Potency", "setting": "[5]", "result": "9.16 µM (active)"}
    ]},
    {"compound": "COC(=O)[C@H](Cc1ccc([N+](=O)[O-])cc1)NC(=O)c1cccc2ccccc12", "values": [
      {"measurement": "Potency", "setting": "[1]", "result": "inactive"},
      {"measurement": "Potency", "setting": "[2]", "result": "2.13 µM (active)"},
      {"measurement": "Potency", "setting": "[3]", "result": "3.79 µM (active)"},
      {"measurement": "Potency", "setting": "[4]", "result": "inactive"},
      {"measurement": "Potency", "setting": "[5]", "result": "inactive"}
    ]},
    {"compound": "Cc1cccc(NC(=O)CN2CCC(c3ccccn3)CC2)c1", "values": [
      {"measurement": "Potency", "setting": "[1]", "result": "inactive"},
      {"measurement": "Potency", "setting": "[2]", "result": "13.5 µM (active)"},
      {"measurement": "Potency", "setting": "[3]", "result": "3.38 µM (active)"},
      {"measurement": "Potency", "setting": "[4]", "result": "inactive"},
      {"measurement": "Potency", "setting": "[5]", "result": "inactive"}
    ]},
    {"compound": "CC1(C)CC=C(C#Cc2ccccc2)c2cc(/C=C/c3ccc(C(=O)O)cc3)ccc21", "values": [
      {"measurement": "Potency", "setting": "[1]", "result": "inactive"},
      {"measurement": "Potency", "setting": "[2]", "result": "inactive"},
      {"measurement": "Potency", "setting": "[3]", "result": "19 µM (active)"},
      {"measurement": "Potency", "setting": "[4]", "result": "inactive"}
    ]},
    {"compound": "O=C(O)[C@H](Cc1ccccc1)Oc1ccc(-c2ccccc2)cc1", "values": [
      {"measurement": "Potency", "setting": "[1]", "result": "inactive"},
      {"measurement": "Potency", "setting": "[2]", "result": "inactive"},
      {"measurement": "Potency", "setting": "[3]", "result": "9.52 µM (active)"},
      {"measurement": "Potency", "setting": "[4]", "result": "inactive"},
      {"measurement": "Potency", "setting": "[5]", "result": "inactive"}
    ]},
    {"compound": "COc1cc(Nc2nc3c(s2)CCCC3c2ccccc2)ccc1-n1cnc(C)c1", "note": "(stereo not given)", "values": [
      {"measurement": "Potency", "setting": "[1]", "result": "inactive"},
      {"measurement": "Potency", "setting": "[2]", "result": "0.275 µM (active)"},
      {"measurement": "activity change, negative = viability loss", "setting": "[4]", "result": "-1.48% [at 9.23 µM]"},
      {"measurement": "outcome", "setting": "[5]", "result": "inactive [at 9.23 µM]"}
    ]},
    {"compound": "COc1ccc(NC(=O)c2ccc(-c3ccc(C(N)=O)cc3C)cc2)cc1N1CCN(C)CC1", "values": [
      {"measurement": "Potency", "setting": "[1]", "result": "inactive"},
      {"measurement": "Potency", "setting": "[2]", "result": "inactive"},
      {"measurement": "Potency", "setting": "[3]", "result": "inactive"},
      {"measurement": "Potency", "setting": "[5]", "result": "14.5 µM (active)"}
    ]},
    {"compound": "O=C(CCCCC1CCCCC1)N1CCC(c2cnc[nH]2)CC1", "values": [
      {"measurement": "Potency", "setting": "[1]", "result": "inactive"},
      {"measurement": "Potency", "setting": "[2]", "result": "5.35 µM (active)"},
      {"measurement": "Potency", "setting": "[4]", "result": "23 µM (active)"}
    ]}
  ]
}
